This note sets out measurements from PubChem BioAssay (NCATS).

SMILES strings stand for the structures. Active and inactive are the calls of the source. Calls follow the shape of the dose curve; as a rule, active = well fitted curve in the direction sought with a large enough effect; inconclusive = small, poorly fitted or top-dose-only effect, or effect the other way, or another doubt; inactive = no such curve, though single readings can be large or run the other way.

The experiment can be described thus: Inducers of the Endoplasmic Reticulum Stress Response (ERSR) in human glioma: Validation (AID 504836). The conditions noted are these: human glioma cells, ER stress response reporter; series mostly up to 38.3 µM. The method, boiled down: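 Stably transfected U87-MG glioma cells carrying a GRP78-based luciferase sensor; 16 h compound incubation. Luminescence end-point read 10 min after Bright-Glo addition at room temperature.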
For `O=C(Nc1ccc([N+](=O)[O-])cc1Cl)c1cc(Cl)ccc1O`, the result was inactive.
Turning to `O=C(O)CN(CCOCCOCCN(CC(=O)O)CC(=O)O)CC(=O)O`, the outcome was inactive.
As for `CCOC(=O)C1=C[C@]2(CC)CCCN3CCc4c(n1c1ccccc41)[C@@H]32`, the call was inactive.
Then `CC(C(=O)O)c1ccc(CC2CCCC2=O)cc1` (stereo not drawn), with “inactive”.
Then `CC(C)(C)c1ccc(C(O)CCCN2CCC(C(O)(c3ccccc3)c3ccccc3)CC2)cc1` (stereo not drawn), with “inactive”; and `CN(C)CCCN1c2ccccc2Sc2ccccc21`, with “inactive”.
Turning to `COc1cc2c(cc1OC)-c1cc(=Nc3c(C)cc(C)cc3C)n(C)c(=O)n1CC2`, the compound was called inactive.
Consider `NS(=O)(=O)c1cc2c(cc1Cl)NC(C1CC3C=CC1C3)NS2(=O)=O` (stereo not drawn), for which the compound was classed as inactive.
With `O=C(CCNNC(=O)c1ccncc1)NCc1ccccc1` the entry was “inactive”; with `C#CCN(C)Cc1ccccc1`, “inactive”; with `CC1=C(C)C(=O)C(CCCCC#CCCCC#CCO)=C(C)C1=O`, “inactive”.
Take `C(=C\c1ccccc1)/CN1CCN(C(c2ccccc2)c2ccccc2)CC1`: the call was inactive.
With `NC(N)=NCCC[C@H](N)C(=O)O` the entry was “inactive”; with `CC(C)COCC(CN(Cc1ccccc1)c1ccccc1)N1CCCC1` (stereo not drawn), “inactive”; with `CCCOc1ccccc1-c1nc2n[nH]nc2c(=O)[nH]1`, “inactive”.
Then `Cc1ccc(/C(=C\CN2CCCC2)c2ccccn2)cc1`, with “inactive”.
With `COc1ccc2c(c1OC)C(=O)O[C@@H]2[C@H]1c2c(cc3c(c2OC)OCO3)CCN1C` the entry was “inactive”; with `COCCc1ccc(OCC(O)CNC(C)C)cc1` (stereo not drawn), “inactive”; with `CSc1ccc2c(c1)C(N1CCN(C)CC1)Cc1ccccc1S2` (stereo not drawn), “inactive”.
In the case of `Cc1ccc(N(CC2=NCCN2)c2cccc(O)c2)cc1`, the compound was classed as inactive.
For `CC(C)NCC(O)COc1ccc(COCCOC(C)C)cc1` (stereo not drawn), the compound was called inactive.
As to `Cc1nc2sccn2c(=O)c1CCN1CCC(=C(c2ccc(F)cc2)c2ccc(F)cc2)CC1`, the compound was called inactive.
With `Cc1cc(C(C)(C)C)c(O)c(C)c1CC1=NCCN1` the entry was “inactive”; with `COc1ccccc1N1CCN(CCCNc2cc(=O)n(C)c(=O)n2C)CC1`, “inactive”; with `CN(C)CCN(Cc1cccs1)c1ccccn1`, “inactive”.
With `CN(C)CC[C@@H](c1ccc(Cl)cc1)c1ccccn1` the entry was “inactive”; with `CCOC(=O)Nc1ccc(NCc2ccc(F)cc2)nc1N`, “inactive”; with `C[N+](C)(C)CCCCCCCCCC[N+](C)(C)C`, “inactive”.
Then `Cc1cc(C(C)(C)C)cc(C)c1CC1=NCCN1`, with “inactive”; and `OC(CCN1CCCCC1)(c1ccccc1)C1CC2C=CC1C2` (stereo not drawn), with “inactive”; and `CN(C)C/C=C(/c1ccc(Br)cc1)c1cccnc1`, with “inactive”.
`c1cc(CN2CCCCC2)cc(OCCCNc2nc3ccccc3s2)c1`: the call was inactive.
Then `CC(C)(Oc1ccc(CCNC(=O)c2ccc(Cl)cc2)cc1)C(=O)O`, with “inactive”.
With `Oc1ccc(O)cc1` the entry was “inactive”; with `COC(=O)C1=C(C)NC(C)=C(C(=O)OC(C)(C)CN(C)CCC(c2ccccc2)c2ccccc2)C1c1cccc([N+](=O)[O-])c1` (stereo not drawn), “inactive”; with `CN(C)CCC(c1ccccc1)c1ccccn1` (stereo not drawn), “inactive”.
Then `Nc1c2c(nc3ccccc13)CCCC2`, with “inactive”.
In the case of `Cc1[nH]c(=O)c(C#N)cc1-c1ccc2nccn2c1`, the compound was called inactive.
